This passage reports binding signal results from paper PMC7862700, “An all-to-all approach to the identification of sequence-specific readers for epigenetic DNA modifications on cytosine”.

What all share (test): DAPPL (digital affinity profiling via proximity ligation, sequencing); 10 mM Tris-HCl pH 7.5, 50 mM NaCl, 1 mM DTT, 4% glycerol, room temperature, 30 min; GST-TFs on glutathione beads, 16-mer random dsDNA library, 0.1% formaldehyde crosslink after washing; high values mean tight binding
What all share (conditions): protein: recombinant; tags: N-terminal GST; dsDNA, one strand shown

The target in one experiment is T1, ELK1 (Homo sapiens, UniProt P19419 1-428).
T1 sequence: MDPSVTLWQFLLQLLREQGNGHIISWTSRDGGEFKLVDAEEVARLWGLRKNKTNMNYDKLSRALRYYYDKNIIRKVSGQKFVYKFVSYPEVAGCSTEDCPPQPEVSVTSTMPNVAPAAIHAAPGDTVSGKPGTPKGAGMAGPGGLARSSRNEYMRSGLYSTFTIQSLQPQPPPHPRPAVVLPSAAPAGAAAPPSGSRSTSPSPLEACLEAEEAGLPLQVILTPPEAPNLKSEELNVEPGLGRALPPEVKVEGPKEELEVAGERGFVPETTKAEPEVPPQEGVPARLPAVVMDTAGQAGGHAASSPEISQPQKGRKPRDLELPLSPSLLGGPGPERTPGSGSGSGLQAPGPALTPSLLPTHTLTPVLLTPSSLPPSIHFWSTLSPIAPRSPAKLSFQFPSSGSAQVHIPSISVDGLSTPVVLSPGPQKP
An outline of the steps:
(§1)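 GST fusions of human transcription factors were expressed in yeast and captured with glutathione beads. Once given DNA barcodes and pooled alongside a tag-only sample, they were incubated for 30 min at room temperature with 200 nmole of a random double-stranded 16-mer DNA library in Tris/NaCl/DTT/glycerol buffer, then washed, crosslinked (0.1% formaldehyde), proximity-ligated, PCR-amplified and sequenced on an Illumina NextSeq500. The binding signal of each hexamer is its read frequency for a factor divided by its frequency for the tag-only sample.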

The next experiment deals with T2, GABPA (Homo sapiens, UniProt Q06546 1-454).
T2 sequence: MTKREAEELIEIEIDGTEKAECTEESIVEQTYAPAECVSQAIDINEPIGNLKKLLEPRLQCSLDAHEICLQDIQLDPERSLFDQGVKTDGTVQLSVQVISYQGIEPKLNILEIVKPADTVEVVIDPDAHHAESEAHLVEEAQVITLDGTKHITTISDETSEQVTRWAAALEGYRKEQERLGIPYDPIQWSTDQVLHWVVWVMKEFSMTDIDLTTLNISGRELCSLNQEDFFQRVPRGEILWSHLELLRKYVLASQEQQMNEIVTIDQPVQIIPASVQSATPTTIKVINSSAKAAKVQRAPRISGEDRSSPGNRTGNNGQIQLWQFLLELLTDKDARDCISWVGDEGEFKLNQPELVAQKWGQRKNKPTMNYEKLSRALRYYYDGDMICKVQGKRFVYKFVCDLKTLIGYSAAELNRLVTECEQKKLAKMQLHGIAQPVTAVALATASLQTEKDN
An outline of the steps: as §1

In a further experiment the target is T3, ERG (Homo sapiens, UniProt P11308 1-479).
T3 sequence: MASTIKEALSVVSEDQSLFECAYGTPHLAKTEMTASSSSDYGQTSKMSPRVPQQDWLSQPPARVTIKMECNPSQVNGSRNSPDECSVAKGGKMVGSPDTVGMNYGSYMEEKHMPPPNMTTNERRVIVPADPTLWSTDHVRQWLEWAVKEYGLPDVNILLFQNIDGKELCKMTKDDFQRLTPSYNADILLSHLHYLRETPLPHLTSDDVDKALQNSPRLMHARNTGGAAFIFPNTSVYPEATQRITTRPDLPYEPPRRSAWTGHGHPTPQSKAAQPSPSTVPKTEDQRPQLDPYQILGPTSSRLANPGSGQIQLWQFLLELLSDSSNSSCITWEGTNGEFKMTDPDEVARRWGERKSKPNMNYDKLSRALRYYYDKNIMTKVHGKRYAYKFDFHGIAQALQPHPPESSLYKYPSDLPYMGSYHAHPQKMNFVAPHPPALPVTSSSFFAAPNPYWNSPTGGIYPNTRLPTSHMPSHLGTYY
An outline of the steps: as §1

The target of the next experiment is ELF1 (Homo sapiens, UniProt P32519 1-619). An outline of the steps: as §1
In a further experiment the target is T4, EHF (Homo sapiens, UniProt Q9NZC4 1-300).
T4 sequence: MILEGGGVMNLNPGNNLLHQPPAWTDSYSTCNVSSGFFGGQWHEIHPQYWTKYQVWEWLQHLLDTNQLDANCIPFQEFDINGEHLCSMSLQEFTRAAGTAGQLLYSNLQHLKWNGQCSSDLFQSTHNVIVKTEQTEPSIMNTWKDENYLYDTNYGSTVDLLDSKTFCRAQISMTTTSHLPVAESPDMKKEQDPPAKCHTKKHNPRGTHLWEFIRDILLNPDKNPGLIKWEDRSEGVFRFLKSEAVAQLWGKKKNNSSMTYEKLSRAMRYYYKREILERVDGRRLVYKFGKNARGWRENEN
Summed up: as §1

In a further experiment the target is SPIB (Homo sapiens, UniProt Q01892 1-262). Summed up:
as §1

Another experiment has as its target ETV5 (Homo sapiens, UniProt P41161 1-510). Summed up:
as §1

The next experiment addresses ELF4 (Homo sapiens, UniProt Q99607 1-663). An outline of the steps:
as §1

The next experiment has as its target T5, ELK4 (Homo sapiens, UniProt P28324-2 1-405).
T5 sequence: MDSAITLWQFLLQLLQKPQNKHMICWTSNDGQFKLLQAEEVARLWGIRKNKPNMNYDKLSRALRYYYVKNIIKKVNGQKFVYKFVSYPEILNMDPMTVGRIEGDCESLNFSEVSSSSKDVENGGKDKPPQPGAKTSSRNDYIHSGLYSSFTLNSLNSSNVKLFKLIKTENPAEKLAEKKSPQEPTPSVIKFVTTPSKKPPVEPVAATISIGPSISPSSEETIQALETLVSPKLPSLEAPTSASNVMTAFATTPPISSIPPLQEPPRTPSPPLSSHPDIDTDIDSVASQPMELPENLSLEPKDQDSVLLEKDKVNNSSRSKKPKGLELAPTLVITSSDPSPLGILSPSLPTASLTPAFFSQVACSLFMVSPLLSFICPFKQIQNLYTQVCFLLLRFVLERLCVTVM
Summed up:
as §1

The target in another experiment is T6, ETV2 (Homo sapiens, UniProt O00321 1-342).
T6 sequence: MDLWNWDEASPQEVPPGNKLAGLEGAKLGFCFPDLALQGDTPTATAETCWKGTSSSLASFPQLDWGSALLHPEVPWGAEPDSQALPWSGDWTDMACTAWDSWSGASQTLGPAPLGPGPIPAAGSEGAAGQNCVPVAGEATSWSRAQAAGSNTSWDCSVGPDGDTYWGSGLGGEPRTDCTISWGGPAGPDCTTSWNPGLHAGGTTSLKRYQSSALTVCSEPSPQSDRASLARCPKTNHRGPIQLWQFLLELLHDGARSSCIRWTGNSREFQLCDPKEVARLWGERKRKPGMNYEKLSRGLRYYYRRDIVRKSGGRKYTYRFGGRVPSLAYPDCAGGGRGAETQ
An outline of the steps:
as §1

For another experiment, the target named is T7, ELF3 (Homo sapiens, UniProt P78545 1-371).
T7 sequence: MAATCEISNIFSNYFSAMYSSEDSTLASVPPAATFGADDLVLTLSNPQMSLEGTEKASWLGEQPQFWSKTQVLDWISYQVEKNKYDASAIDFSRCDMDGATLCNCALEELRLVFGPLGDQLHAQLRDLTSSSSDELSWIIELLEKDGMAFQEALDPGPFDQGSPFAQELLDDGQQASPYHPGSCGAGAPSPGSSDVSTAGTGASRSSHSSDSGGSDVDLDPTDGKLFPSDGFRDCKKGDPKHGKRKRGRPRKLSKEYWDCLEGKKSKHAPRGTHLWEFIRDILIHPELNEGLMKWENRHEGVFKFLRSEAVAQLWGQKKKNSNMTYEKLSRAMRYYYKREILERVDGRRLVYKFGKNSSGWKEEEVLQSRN
An outline of the steps:
as §1

The target of another experiment is ETV1 (Homo sapiens, UniProt P50549 1-477). An outline of the steps: as §1
In a further experiment the target is T8, ERF (Homo sapiens, UniProt P50548 1-548).
T8 sequence: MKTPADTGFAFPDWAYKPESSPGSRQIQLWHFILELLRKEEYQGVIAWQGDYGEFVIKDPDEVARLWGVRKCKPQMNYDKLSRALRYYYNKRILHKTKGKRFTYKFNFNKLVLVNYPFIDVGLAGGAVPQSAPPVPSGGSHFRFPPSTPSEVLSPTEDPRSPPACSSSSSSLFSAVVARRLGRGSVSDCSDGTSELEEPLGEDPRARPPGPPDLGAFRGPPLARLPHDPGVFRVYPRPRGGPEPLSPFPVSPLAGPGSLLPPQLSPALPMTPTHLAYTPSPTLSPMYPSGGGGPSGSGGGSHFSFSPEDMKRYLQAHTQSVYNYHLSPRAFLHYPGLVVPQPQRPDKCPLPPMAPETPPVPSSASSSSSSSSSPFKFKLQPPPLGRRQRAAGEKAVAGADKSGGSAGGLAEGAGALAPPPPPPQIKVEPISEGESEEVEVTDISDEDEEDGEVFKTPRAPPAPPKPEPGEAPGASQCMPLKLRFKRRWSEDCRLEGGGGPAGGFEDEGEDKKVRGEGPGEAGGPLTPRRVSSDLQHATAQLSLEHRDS
An outline of the steps: as §1

The next experiment has as its target T9, ETV3L (Homo sapiens, UniProt Q6ZN32 1-361).
T9 sequence: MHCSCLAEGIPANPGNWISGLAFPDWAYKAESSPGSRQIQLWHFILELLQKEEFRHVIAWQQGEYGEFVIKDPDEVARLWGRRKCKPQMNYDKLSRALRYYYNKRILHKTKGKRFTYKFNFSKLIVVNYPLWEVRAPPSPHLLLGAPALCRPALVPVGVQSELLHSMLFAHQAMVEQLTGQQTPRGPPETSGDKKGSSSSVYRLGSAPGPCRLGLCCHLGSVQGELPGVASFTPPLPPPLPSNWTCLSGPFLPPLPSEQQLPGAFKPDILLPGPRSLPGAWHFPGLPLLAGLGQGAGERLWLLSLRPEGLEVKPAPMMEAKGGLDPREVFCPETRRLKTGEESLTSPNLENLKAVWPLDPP
An outline of the steps: as §1

The target in the next experiment is T10, ETV7 (Homo sapiens, UniProt Q9Y603 1-341).
T10 sequence: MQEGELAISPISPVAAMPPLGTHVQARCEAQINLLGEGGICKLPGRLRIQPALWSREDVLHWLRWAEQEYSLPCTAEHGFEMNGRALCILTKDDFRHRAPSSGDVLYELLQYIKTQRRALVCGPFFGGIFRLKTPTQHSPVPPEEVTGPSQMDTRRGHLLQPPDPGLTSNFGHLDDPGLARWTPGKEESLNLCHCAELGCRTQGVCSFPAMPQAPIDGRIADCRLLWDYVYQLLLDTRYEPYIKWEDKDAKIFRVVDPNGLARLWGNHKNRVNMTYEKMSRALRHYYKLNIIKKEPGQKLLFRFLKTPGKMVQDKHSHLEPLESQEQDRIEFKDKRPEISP
An outline of the steps: as §1

A further experiment concerns the target T11, ETV3 (Homo sapiens, UniProt P41162-2 1-143).
T11 sequence: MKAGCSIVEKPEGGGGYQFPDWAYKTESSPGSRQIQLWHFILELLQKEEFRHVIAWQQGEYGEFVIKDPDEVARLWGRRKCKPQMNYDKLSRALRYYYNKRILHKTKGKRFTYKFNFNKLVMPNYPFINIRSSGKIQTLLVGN
An outline of the steps: as §1

A further experiment concerns the target ETV6 (Homo sapiens, UniProt P41212 1-452). Summed up:
as §1

ELF4, sequence (Q99607 whole entry): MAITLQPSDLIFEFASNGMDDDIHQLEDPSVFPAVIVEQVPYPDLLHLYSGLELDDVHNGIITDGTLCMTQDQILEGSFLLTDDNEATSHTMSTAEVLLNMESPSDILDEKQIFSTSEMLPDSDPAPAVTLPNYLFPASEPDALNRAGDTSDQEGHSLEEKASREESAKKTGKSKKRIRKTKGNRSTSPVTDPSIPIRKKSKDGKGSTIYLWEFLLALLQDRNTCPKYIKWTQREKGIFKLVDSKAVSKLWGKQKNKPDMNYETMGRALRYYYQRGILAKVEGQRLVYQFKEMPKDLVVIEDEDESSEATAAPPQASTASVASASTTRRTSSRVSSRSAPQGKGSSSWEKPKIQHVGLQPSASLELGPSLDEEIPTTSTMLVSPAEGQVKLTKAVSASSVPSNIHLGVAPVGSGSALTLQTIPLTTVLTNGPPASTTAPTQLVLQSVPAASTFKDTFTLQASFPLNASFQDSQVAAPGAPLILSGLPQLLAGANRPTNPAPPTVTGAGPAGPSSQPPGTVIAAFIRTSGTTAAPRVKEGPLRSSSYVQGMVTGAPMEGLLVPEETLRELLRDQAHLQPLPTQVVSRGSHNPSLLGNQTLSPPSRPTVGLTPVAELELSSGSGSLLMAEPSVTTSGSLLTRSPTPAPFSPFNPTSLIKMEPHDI
ELF1, sequence (P32519 whole entry): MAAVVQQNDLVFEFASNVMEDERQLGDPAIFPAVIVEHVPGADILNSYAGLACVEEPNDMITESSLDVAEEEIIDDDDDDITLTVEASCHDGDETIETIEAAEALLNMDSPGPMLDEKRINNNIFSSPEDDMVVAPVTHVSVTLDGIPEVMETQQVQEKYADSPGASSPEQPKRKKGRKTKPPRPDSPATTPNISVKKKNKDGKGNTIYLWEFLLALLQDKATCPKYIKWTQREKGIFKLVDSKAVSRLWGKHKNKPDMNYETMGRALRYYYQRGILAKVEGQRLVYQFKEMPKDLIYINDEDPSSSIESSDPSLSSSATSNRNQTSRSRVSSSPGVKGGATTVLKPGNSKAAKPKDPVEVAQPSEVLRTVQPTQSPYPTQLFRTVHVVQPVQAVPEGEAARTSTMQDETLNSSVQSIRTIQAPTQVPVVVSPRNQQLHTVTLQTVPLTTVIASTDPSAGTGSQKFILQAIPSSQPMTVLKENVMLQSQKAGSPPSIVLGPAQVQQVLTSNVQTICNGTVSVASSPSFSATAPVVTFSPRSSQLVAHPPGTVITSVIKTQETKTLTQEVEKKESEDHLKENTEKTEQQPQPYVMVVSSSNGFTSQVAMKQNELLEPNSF
ETV5, sequence (P41161 whole entry): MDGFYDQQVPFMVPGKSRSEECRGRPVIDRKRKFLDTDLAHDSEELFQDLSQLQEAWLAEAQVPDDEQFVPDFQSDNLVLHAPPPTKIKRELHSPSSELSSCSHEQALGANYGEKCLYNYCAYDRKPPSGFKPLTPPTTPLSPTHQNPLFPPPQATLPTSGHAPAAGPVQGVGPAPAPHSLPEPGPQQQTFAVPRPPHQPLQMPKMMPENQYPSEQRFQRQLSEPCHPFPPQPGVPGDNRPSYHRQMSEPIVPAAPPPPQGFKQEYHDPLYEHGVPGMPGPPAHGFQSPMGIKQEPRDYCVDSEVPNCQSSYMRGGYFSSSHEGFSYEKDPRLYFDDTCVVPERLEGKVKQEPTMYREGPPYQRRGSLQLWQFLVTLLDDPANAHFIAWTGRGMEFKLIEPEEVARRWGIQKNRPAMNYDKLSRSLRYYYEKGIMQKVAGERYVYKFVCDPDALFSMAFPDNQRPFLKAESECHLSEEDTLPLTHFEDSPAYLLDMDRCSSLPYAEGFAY
SPIB, sequence (Q01892 whole entry): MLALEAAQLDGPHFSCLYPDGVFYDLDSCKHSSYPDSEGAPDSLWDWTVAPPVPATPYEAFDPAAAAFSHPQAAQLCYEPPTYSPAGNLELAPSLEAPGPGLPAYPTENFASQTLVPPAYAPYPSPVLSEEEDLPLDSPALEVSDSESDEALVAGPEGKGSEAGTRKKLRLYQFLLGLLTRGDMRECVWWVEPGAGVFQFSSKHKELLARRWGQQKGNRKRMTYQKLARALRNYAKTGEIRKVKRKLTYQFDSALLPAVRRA
ETV1, sequence (P50549 whole entry): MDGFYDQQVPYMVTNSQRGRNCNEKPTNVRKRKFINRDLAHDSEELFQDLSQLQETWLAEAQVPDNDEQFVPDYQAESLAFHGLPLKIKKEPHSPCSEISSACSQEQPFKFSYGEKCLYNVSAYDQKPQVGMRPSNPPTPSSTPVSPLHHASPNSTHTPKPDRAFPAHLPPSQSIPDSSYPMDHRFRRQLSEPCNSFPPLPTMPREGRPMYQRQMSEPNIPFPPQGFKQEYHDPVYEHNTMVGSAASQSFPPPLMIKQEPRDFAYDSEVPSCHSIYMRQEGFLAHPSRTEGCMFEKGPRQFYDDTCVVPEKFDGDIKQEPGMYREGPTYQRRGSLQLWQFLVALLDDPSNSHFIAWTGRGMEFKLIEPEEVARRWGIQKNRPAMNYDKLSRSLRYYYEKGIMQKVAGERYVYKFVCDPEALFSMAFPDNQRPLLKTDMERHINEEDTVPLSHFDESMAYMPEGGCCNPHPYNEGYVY
ETV6, sequence (P41212 whole entry): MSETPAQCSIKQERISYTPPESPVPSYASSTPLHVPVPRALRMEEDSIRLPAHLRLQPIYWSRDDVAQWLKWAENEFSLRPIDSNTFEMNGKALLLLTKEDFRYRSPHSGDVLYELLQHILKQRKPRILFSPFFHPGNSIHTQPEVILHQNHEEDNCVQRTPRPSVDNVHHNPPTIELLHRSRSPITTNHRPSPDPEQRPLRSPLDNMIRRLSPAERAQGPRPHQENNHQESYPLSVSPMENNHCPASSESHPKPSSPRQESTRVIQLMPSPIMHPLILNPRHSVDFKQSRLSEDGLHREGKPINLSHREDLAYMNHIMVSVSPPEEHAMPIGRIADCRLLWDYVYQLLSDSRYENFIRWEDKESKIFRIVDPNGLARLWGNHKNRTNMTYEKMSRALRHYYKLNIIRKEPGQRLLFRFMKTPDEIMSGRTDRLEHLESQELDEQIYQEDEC

As for CGTAGC, the binding signal in the experiment with ELK1 is 1.07 fold enrichment (6-mer frequency, TF over GST control); with GABPA, 1.08 fold enrichment (6-mer frequency, TF over GST control); in the experiment with ERG it was 1.04 fold enrichment (6-mer frequency, TF over GST control); in the experiment with ELF1, 1.1 fold enrichment (6-mer frequency, TF over GST control); with EHF it was 1.05 fold enrichment (6-mer frequency, TF over GST control); with SPIB, 1.07 fold enrichment (6-mer frequency, TF over GST control). Further, the binding signal in the experiment with ETV5 was 1.08 fold enrichment (6-mer frequency, TF over GST control); with ELF4, 1.07 fold enrichment (6-mer frequency, TF over GST control); with ELK4 it was 1.23 fold enrichment (6-mer frequency, TF over GST control); with ETV2 it was 1.03 fold enrichment (6-mer frequency, TF over GST control); with ELF3 it was 1.12 fold enrichment (6-mer frequency, TF over GST control); with ETV1 it was 1.15 fold enrichment (6-mer frequency, TF over GST control). Moreover, the binding signal is 1.03 fold enrichment (6-mer frequency, TF over GST control) with ERF; 1.09 fold enrichment (6-mer frequency, TF over GST control) in the experiment with ETV3L; 1.09 fold enrichment (6-mer frequency, TF over GST control) with ETV7; 1.04 fold enrichment (6-mer frequency, TF over GST control) with ETV3; 1.1 fold enrichment (6-mer frequency, TF over GST control) with ETV6.
